HT1080-NT tox: qHTS for induction of synthetic lethality in tumor cells producing 2HG: qHTS for the HT-1080-NT fibrosarcoma cell line. HT-1080-NT fibrosarcoma viability, CellTiter-Glo ATP luminescence, 48 h. Potency, µM (series often up to 46.1 µM), for inactives: top-dose activity, negative = less viability, actives largely listed as cytotoxic. hit rate 1.6% among 360,000. AID 686970, 2013;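 further: NT is the 2HG producing partner of a matched IDH1 knockdown line; 0% = DMSO-treated cells and -100% = media-only wells without cells; nearly all actives have a fitted effect of over 55% in size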
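A 48-hour cytotoxicity screen used HT-1080-NT cells plated 2 hours before compound delivery. ATP-based CellTiter-Glo luminescence measured viability, normalized to DMSO and no-cell controls.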
TGFb SMAD3 inh: qHTS for Inhibitors of TGF-b. HepG2 CAGA-GFP TGF-b/SMAD3 reporter, GFP fluorescence, 18 h; TGF-beta stimulated, 500 pg/mL final. Potency, µM (series often up to 46.1 µM), without a hit: at the highest dose activity, negative = inhibition, usual class: inhibitors. hit rate 1.2% among 410,000; further: on the % scale 0 is the no-effect control and ±100 the full control effect; nearly all actives have a fitted effect of over 65% in size
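Using HEPG2 CAGA-GFP reporter cells at 1000 cells/well, we pinned test compounds, stimulated with recombinant TGF-beta (500 pg/mL final) and measured total well GFP after 18 h.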
ATXN2 expr inh: Primary qHTS for Inhibitors of ATXN expression | HEK-293 ATXN2-luciferase reporter, luminescence, 24 h | Potency, µM (series often up to 57 µM), for inactives: top-dose activity change, negative = inhibition, hits mostly inhibitors | hit rate 0.72% among 360,000; further: on the % scale 0 is the no-effect control and ±100 the full control effect; nearly all actives have a fitted effect of over 55% in size
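qHTS (up to 57 uM final) was run with 24 h compound exposure of reporter cells at 37 °C. Each well was multiplexed: SteadyGlo luminescence measured ATXN2-luciferase expression after a fluorogenic Gly-Phe-AFC viability readout (25 uM final).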
S2 tox: Viability Counterscreen for Primary qHTS for Inhibitors of ATXN expression; S2 cells (HEK-293 line with an ATXN2-luciferase reporter) viability, CellTiter-Fluor protease fluorescence, 24 h; Potency, µM (series often up to 56.7 µM), most hits filed as cytotoxic; hit rate 0.49% among 400,000; further: nearly all actives have a fitted effect of over 40% in size
HT1080 IDH1KD tx: qHTS for induction of synthetic lethality in tumor cells producing 2HG: qHTS for the HT-1080-IDH1KD cell line; Potency, µM (titrated, usually from 46.1 µM), for inactives: top-dose activity, negative = toxicity, actives largely listed as cytotoxic; HT-1080 IDH1 knockdown viability, ATP luminescence, 48 h; hit rate 2% among 360,000;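 further: 0% = DMSO wells and -100% = cell-free medium wells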
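Viability of IDH1-knockdown HT-1080 fibrosarcoma cells was assessed by CellTiter-Glo after 48 h at 37 °C with titrated compound; concentration-effect curves were classified by fit quality and response size.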
HepG2 viability: qHTS for Inhibitors of TGF-b: Cytotox Counterscreen; hit rate 0.76% among 410,000; HepG2 CAGA-GFP viability, ATP luminescence, 18 h; Potency, µM (highest dose often 46.1 µM), for the others: at the top dose activity change, negative = cytotoxicity, most hits filed as cytotoxic
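HepG2 CAGA-GFP cells (1000/well, DMEM with 1% FBS) received compound, then TGF-beta at 500 pg/mL final, and were incubated 18 hours at 37 degrees C. Viability was read by CellTiter-Glo luminescence. Media-only wells were set as complete cell-killing and DMSO as no toxicity.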
Numbers without * were called inactive; i = inactive; ? = inconclusive; / = no result given; [ ] = remark or other dose. The list is not random: actives were taken first. Their share in the collection is about 3.8%. The call rests on the fitted dose curve; in most records, active means well fitted curve in the direction sought with a large enough effect; inconclusive means small, poorly fitted or top-dose-only effect, or another doubt; inactive means no such curve, though single readings can be large; an effect the other way counts as inactive or inconclusive. Potency means the concentration at half of the fitted maximal effect.

SMILES | HT1080-NT tox | TGFb SMAD3 inh | ATXN2 expr inh | S2 tox | HT1080 IDH1KD tx | HepG2 viability
COC(=O)C1=C(c2cc3ccccc3o2)C[C@@H]2CC[C@H]1N2C(=O)NCc1ccccc1 | -10% | ? | -13% | ? | -11% | -21%
CCCNC(=O)c1cnn2c(C)c(Cc3c(C)cc(C)cc3C)c(C)nc12 | / | ? | / | / | / | -25%
OC(c1cccc(Cl)c1)(c1cccc(Cl)c1)C1CN2CCC1CC2 (centres undefined) | 23µM* | ? | -2%[11.3 µM] | ? | 18µM* | -109%
Cc1ccc(NC(=O)Nc2ccc3nc(N4CCN(C)CC4)cc(C)c3c2)cc1F | / | 26% | 16% | ? | / | -23%
COC[C@@H](NC(C)=O)C(=O)NCc1ccccc1 | / | / | -1% | i | / | /
C=CCN1C(=O)NC(=O)/C(=C/C=C/c2ccccc2)C1=O | ? | ? | -18% | i | 21µM* | -7%
O=C(CCCCl)c1ccc(F)cc1 | / | / | 16% | i | / | /
O=C1NC(=O)N(Cc2ccco2)C(=O)/C1=C/C=C/c1ccco1 | 23µM* | 7.1µM* | ? | ? | 21µM* | -25%
COC(=O)c1cn(Cc2ccc(F)cc2)c2ccccc12 | -21% | 8% | / | i | ? | 9%
ClCCN(CCCl)/C(=C\c1ccccc1)c1ccnc2ccccc12 | / | ? | / | / | / | -42%
CCOc1ccc(CCNC(=O)c2cc3c(-c4cccc(OC)c4)nn(C)c3s2)cc1OCC | / | -23% | ? | ? | / | -24%
CC(=O)Nc1ccc(OC(=O)N2CCN(/[N+]([O-])=N/Oc3ccc([N+](=O)[O-])cc3[N+](=O)[O-])CC2)cc1 | / | ? | / | / | / | -101%
N#Cc1c(Br)n(C2OC(CO)C(O)C2O)c2ncnc(N)c12 (centres undefined) | 7.3µM* | ? | 2.5µM* | ? | 3.3µM* | -13%
CC1(O)CCC2C3CCC4=CC(=O)CCC4(C)C34OC4CC21C (centres undefined) | 19% | -4% | 3% | i | 6% | -9%
CN1CCC(O)(c2ccc(F)cc2)C(C(=O)c2ccc(F)cc2)C1 (centres undefined) | / | / | -12% | i | / | /
CCCCCCCCn1sccc1=O | 6.5µM* | 5.6µM* | 25µM* | / | 8.2µM* | -97%
N#CC(C#N)=Cc1ccc(C=C(C#N)C#N)cc1 | ? | ? | ? | ? | 23µM* | 25µM*
COC(=O)C1=C(c2ccc(-c3ccccc3)c(F)c2)C[C@@H]2CC[C@H]1N2C(=O)N1CCCC1 | -19% | ? | ? | ? | -26% | -28%
CN(C)C(=O)Oc1c(Cl)cc(Cl)c2cccnc12 | -1% | 1% | 5% | i | 6% | 4%
CCOC(=O)Nc1ccc(NCc2ccc(F)cc2)cc1N | / | / | -7% | / | / | /
N#CC1=C(N)Oc2c(c(=O)sc3ccccc23)C1c1ccncc1 (centres undefined) | ? | -7% | -15% | ? | 21µM* | -29%
COc1cccc(CSc2nc(-c3ccccc3OC)nc3c2Cc2c(CO)cnc(C)c2O3)c1 | / | 31% | ? | ? | / | -1%
Cn1nc(-c2ccccc2)nc2c(=O)n(C)c(=O)nc1-2 | / | 0.56µM* | / | / | / | 1µM*
Nc1c(Cl)c(Cl)c(Cl)c(Cl)c1Cl | / | / | -8%[116 µM] | i | / | /
O=C(C1CCCN(Cc2ccc(Cl)cc2)C1)N1CCCCC1 (centres undefined) | 0% | 0% | -26% | i | -3% | 2%
SMILES | HT1080-NT tox | TGFb SMAD3 inh | ATXN2 expr inh | S2 tox | HT1080 IDH1KD tx | HepG2 viability
O=C(COc1cccc(C(F)(F)F)c1)Nc1ccc(S(=O)(=O)N2CCCC2)cc1 | 0%[9.24 µM] | -9% | -2% | i | ? | -21%
COc1ccc2c(c1)C(NC(C)=O)CCc1cc(OC)c(OC)c(OC)c1-2 (centres undefined) | 0.0058µM* | -53% | 15% | i | ? | -24%
CCCCCNC(=O)C(c1ccncc1)n1c(=O)c(-c2cc3ccccc3[nH]2)nc2ccccc21 (centres undefined) | ? | / | / | / | 16µM* | /
C=CCC1([C@H](C)CCC)C(=O)NC(=O)NC1=O | / | / | 9%[116 µM] | i | / | /
COC(=O)Nc1nc2ccccc2[nH]1 | ? | -3% | -19% | i | ? | 6%
Cc1ccc2c(C)c3ccc4ccccc4c3c[n+]2c1 | -29% | ? | ? | i | 23µM* | -9%
Cn1c(O)c(/C=N/Nc2ccccc2)c(=O)n(C)c1=O | 8.2µM* | 4% | -21% | i | 7.3µM* | 1%
CCCOC(=O)c1ccc(-[n+]2c(-c3ccccc3)cc(-c3ccccc3)cc2-c2ccccc2)cc1 | 21µM* | ? | -35% | ? | 12µM* | -41%
CCOC(=O)[C@]12Cc3cc(OC)ccc3[C@H]1N(C)C(=O)c1cc(OC)ccc12 | ? | / | ? | 14µM* | ? | /
